The target of test [1] is Bile acid receptor (Homo sapiens) (UniProt Q96RI1). The test is described as follows: qHTS assay for small molecule antagonists of farnesoid X receptor signaling (AID 588526). Note: % is set by controls: 0 for no effect and ±100 for the full control effect. In short, it runs like this: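 Beta-lactamase reporter antagonist mode: HEK293T FXR-UAS-bla cells, titrated compound, CDCA stimulation, 16 h 37 C, CCF4 dye 2 h RT. Data normalized to CDCA 50 uM and DMSO; Hill-fit IC50.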
In general terms: In qHTS, concentration-response curves come from the screen itself.

Test [2] shares this target. The test is described as follows: qHTS assay for small molecule agonists of farnesoid X receptor signaling (AID 588527).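 Note: series mostly up to about 77 µM; 0% = vehicle basal and 100% = reference agonist.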 Particulars: HEK293T FXR-UAS-bla, beta-lactamase ratio, 16 h; activation: stronger effect = higher value. In short, it runs like this:
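Quantitative HTS used FXR-UAS-bla HEK293T cells with 16 h compound incubation at 37 C. EC50 values came from concentration-response curves normalized to chenodeoxycholic acid.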

The target in test [3] is Glucocorticoid receptor (Homo sapiens) (UniProt P04150). The test is described as follows: qHTS assay for small molecule agonists of glucocorticoid receptor signaling (AID 588532; active = well fitted curve in the direction sought with a large enough effect in the signal ratio, with a control signal flat; the % refers to the signal ratio;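 note: 100% = dexamethasone at 0.1 µM and 0% = DMSO only wells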). Particulars: HeLa MMTV-bla, beta-lactamase ratio, agonist, 18 h; activation: stronger effect = higher value, percent of dexamethasone control, DMSO zero. In short, it runs like this:
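Using MMTV-bla HeLa cells in medium with 1% stripped FBS and 25 mM HEPES, compounds were titrated and incubated overnight-length (18 h). Beta-lactamase cleavage of CCF4 was quantified by dual-emission fluorescence.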

In test [4] the target is Peroxisome proliferator-activated receptor delta (Homo sapiens) (UniProt Q03181). The test is described as follows: qHTS assay for small molecule agonists of peroxisome proliferator-activated receptor delta signaling (AID 588534).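 Note: 0% = DMSO basal wells and 100% = positive control agonist at 10 µM.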 In short, it runs like this:
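Cell-based beta-lactamase reporter assay run in agonist mode: cells seeded and incubated 5 hrs at 37 C, compounds added and incubated 18 hrs at 37 C. CCF4 dye fluorescence read after 2 hrs at RT; EC50 and efficacy from Hill fits.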

Test [5] in a line: qHTS assay for small molecule antagonists of peroxisome proliferator-activated receptor delta signaling (AID 588535).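 Note: cells co-treated with a PPAR-delta agonist as stimulator during compound exposure.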 Conditions: HEK293T PPARd-UAS-bla, beta-lactamase FRET ratio, 18 h; 460 nm channel. In a few lines:
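Cell-based beta-lactamase assay in antagonist mode: 4000 HEK293T PPAR-delta-UAS-bla cells per well, 5 hr preincubation then 18 hr compound incubation at 37 C. IC50 obtained by Hill equation fitting.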

For test [6], the target named is Vitamin D3 receptor (Homo sapiens) (UniProt P11473). The test is described as follows: qHTS assay for small molecule antagonists of vitamin D receptor signaling (AID 588541).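 Note: receptor activated by calcitriol during compound treatment; series mostly up to about 77 µM; % is set by controls: 0 for no effect and ±100 for the full control effect.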 In short, it runs like this:
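Antagonist-mode beta-lactamase reporter assay: HEK293T VDR-UAS-bla cells were exposed to titrated compound alongside 1-alpha,25-dihydroxyvitamin D3 at 3 nM final for 16 h. Values were normalized to the 50 nM agonist control and DMSO basal, with IC50 and efficacy from Hill equation fits.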

The target is the same in test [7]. Put plainly: qHTS assay for small molecule agonists of vitamin D receptor signaling (AID 588543).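 Note: 0% = DMSO basal and 100% = reference agonist control.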 In short, it runs like this: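 qHTS in agonist mode: compound titrations stimulate a VDR-driven β-lactamase reporter in HEK293T cells over 16 h at 37 °C. Response normalized to 50 nM 1α,25-dihydroxyvitamin D3 = 100%, DMSO = 0%; Hill fitting gives EC50 and maximal response.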

The target of test [8] is Retinoic acid receptor RXR-alpha (Homo sapiens) (UniProt P19793). Put plainly: qHTS assay for small molecule agonists of retinoid X receptor alpha signaling (AID 588544).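 Note: 0% = DMSO basal wells and 100% = reference agonist.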
Test [9] can be described thus: qHTS assay for small molecule antagonists of retinoid X receptor alpha signaling (AID 588546; active = well fitted inhibition curve with a large enough effect in the signal ratio, with a control signal flat, not every such curve was filed as active; the % refers to the signal ratio;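 note: cells stimulated with 9-cis-retinoic acid as agonist; % is set by controls: 0 for no effect and ±100 for the full control effect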). Particulars: HEK293T RXRa-UAS-bla, beta-lactamase ratio, antagonist mode; measured here: W530 green channel, cytotoxicity proxy. In a few lines:
(§1)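 Beta-lactamase reporter inhibition, read as CCF4 fluorescence ratio (ex 405, em 460/530 nm) after 2 h at RT. HEK293T UAS-bla cells, 2500/well, were stimulated with 9-cis-RA at 500 or 100 nM final alongside test compound for 18 h at 37 C.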

Test [10] deals with Retinoic acid receptor RXR-alpha (Homo sapiens) (UniProt P19793). The description is as above. Conditions: HEK293T RXRa-UAS-bla, beta-lactamase ratio, antagonist mode. In a few lines: as §1
Test [11] concerns the target Thyroid hormone receptor beta (Homo sapiens) (UniProt P10828). Put plainly: qHTS assay for small molecule antagonists of thyroid hormone receptor beta signaling (AID 588547; active = well fitted inhibition curve with a large enough effect in the signal ratio, with a control signal flat, not every such curve was filed as active; the % refers to the signal ratio;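 note: cells stimulated with 0.4 nM T3 agonist during compound exposure; series mostly up to about 77 µM; % is set by controls: 0 for no effect and ±100 for the full control effect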). Conditions: TR-UAS-bla HEK293, beta-lactamase ratio, antagonist mode, 18 h. In short, it runs like this:
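Inhibition of T3-driven (0.4nM final) beta-lactamase reporter activity was measured over 0.59 nM to 92 uM compound after 18 h at 37 C. The cells were GripTite HEK293 TR-UAS-bla in charcoal/dextran-stripped serum, with CCF4 ratio read-out and IC50 from Hill fits.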

Test [12] in a line: qHTS assay for small molecule activators of the p53 signaling pathway (AID 651743; active = well fitted activation curve with a large enough effect in the signal ratio, not every such curve was filed as active; the % refers to the signal ratio; note: series mostly up to about 92 µM; % of control where 0% means no effect). Conditions: HCT-116 p53RE-bla, beta-lactamase FRET ratio, 16 h; activation: stronger effect = higher value. In short, it runs like this:
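Screen for p53 pathway agonists uses stably transfected p53RE-bla HCT-116 cells, 4,000 per well, treated 16 h at 37 C with compounds in DMSO.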

The nature of test [13]: qHTS assay for small molecule activators of the nuclear factor-kappa B (NF-kB) signaling pathway (AID 651749; active = well fitted activation curve with a large enough effect in the signal ratio; the % refers to the signal ratio; note: series mostly up to about 77 µM; % of control where 0% means no effect). Conditions: NF-kB-bla ME-180 cells, beta-lactamase FRET ratio, 16 h; activation: stronger effect = higher value. In short, it runs like this: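 Stably transfected ME-180 line; NF-kB response element upstream of beta-lactamase. Treatment: compound or DMSO, 16 hr. Detection: fluorescent FRET substrate.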

Test [14] can be described thus: qHTS assay for environmental chemicals that activate the Aryl hydrocarbon Receptor (AhR) signaling pathway (AID 651777; active = well fitted curve in the direction sought with a large enough effect; an effect the other way counts as inactive or inconclusive; note: % of control where 0% means no effect; nearly all actives have a fitted effect of over 15% in size). Conditions: 1A2-DRE human hepatoma cells, luciferase, 24 h; activation: stronger effect = higher value. In a few lines:
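Luminescence (One-Glo, 30 min, room temperature) reports AhR-driven luciferase in stably transfected human hepatoma cells bearing DRE and CYP1A2 promoter. Cells (1,200/well) were treated with compound for 24 hr at 37 C in qHTS format.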

Test [15] addresses Peroxisome proliferator-activated receptor alpha (Homo sapiens) (UniProt Q07869). The test is described as follows: qHTS assay for small molecule agonists of the peroxisome proliferator-activated receptor alpha (PPARalpha) signaling pathway (AID 651778; active = well fitted curve in the direction sought with a large enough effect; an effect the other way counts as inactive or inconclusive; note: % of control where 0% means no effect). Particulars: PathHunter PPARalpha complementation, chemiluminescence, 6 h; max response: stronger effect = higher value. In a few lines:
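Chemiluminescence from complemented enzyme reported PPARalpha activation in cells after 6 hr of compound treatment at 37 C. The detection reagent was incubated for 60 min at room temperature, and compounds were scored as agonists.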

A short description of test [16]: qHTS assay for small molecule agonists of the antioxidant response element (ARE) signaling pathway measured by Nrf2-dependant transcriptional activity (AID 720636; active = well fitted curve in the direction sought with a large enough effect in the repeat runs; an effect the other way counts as inactive or inconclusive; note: % of control where 0% means no effect). In a few lines: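 Nrf2-dependent transcription read as ONE-Glo luciferase signal from ARE-luc HepG2 reporter cells after 16 hr compound treatment at 37 C, 5% CO2, in assay medium with 1% dialyzed FBS.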

A short description of test [17]: qHTS assay for small molecule agonists of the antioxidant response element (ARE) signaling pathway measured by Nrf2-dependant transcriptional activity - cell viability counter screen (AID 720653; active = well fitted curve in the direction sought with a large enough effect in the repeat runs; an effect the other way counts as inactive or inconclusive; note: % is set by controls: 0 for no effect and ±100 for the full control effect). Particulars: ARE-bla HepG2 viability, CellTiter-Glo ATP luminescence, 16 h; max response: stronger effect = lower value. In short, it runs like this:
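Cytotoxicity counter screen: intracellular ATP quantified by CellTiter-Glo luminescence in the same ARE-bla HepG2 plates, after 16 h compound exposure and a 2 h beta-lactamase substrate step.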

A short description of test [18]: qHTS assay for cell viability of the p53RE-bla HCT-116 cell line (AID 743292; active = well fitted curve in the direction sought with a large enough effect; an effect the other way counts as inactive or inconclusive; note: % is set by controls: 0 for no effect and ±100 for the full control effect; nearly all actives have a fitted effect of over 55% in size). In a few lines:
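ATP-based luminescent viability (CellTiter-Glo, 30 min RT) after 16 h compound treatment at 37 C of p53RE-bla HCT-116 cells, seeded at 4,000 cells/well and rested 5 h before dosing.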

In test [19] the target is Thyroid hormone receptor beta (Homo sapiens) (UniProt P10828). The test is described as follows: qHTS assay for small molecule agonists of thyroid hormone receptor beta signaling (AID 588545). In a few lines: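 Agonist activity was read as beta-lactamase CCF4 fluorescence (405 ex, 460/530 em), scaled between DMSO (0%) and 10 nM T3 (100%), then Hill-fitted for EC50 and efficacy. HEK 293 TR-UAS-bla cells in 2% charcoal/dextran FBS medium were exposed 18 h at 37 C.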

The nature of test [20]: qHTS assay for cell viability of HEK293 cells (AID 743288; active = well fitted curve in the direction sought with a large enough effect; an effect the other way counts as inactive or inconclusive; note: % is set by controls: 0 for no effect and ±100 for the full control effect; nearly all actives have a fitted effect of over 50% in size). Conditions: ATP luminescence (CellTiter-Glo), 18 h; max response: stronger effect = lower value. In a few lines: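 The Tox21 protocol used parental HEK293 cells treated for 18 h at 37 C with compounds delivered by pintool; ATP-coupled luminescence after 30 min at room temperature gave viability.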

These results are taken from PubChem BioAssay (NCATS).

The structures appear in SMILES notation. Records with an inconclusive call do not appear. Activity calls are given as the source filed them. Unless noted, calls come from the whole dose curve.

Retinoic acid receptor RXR-alpha (Homo sapiens), sequence (P19793 whole entry, looked up): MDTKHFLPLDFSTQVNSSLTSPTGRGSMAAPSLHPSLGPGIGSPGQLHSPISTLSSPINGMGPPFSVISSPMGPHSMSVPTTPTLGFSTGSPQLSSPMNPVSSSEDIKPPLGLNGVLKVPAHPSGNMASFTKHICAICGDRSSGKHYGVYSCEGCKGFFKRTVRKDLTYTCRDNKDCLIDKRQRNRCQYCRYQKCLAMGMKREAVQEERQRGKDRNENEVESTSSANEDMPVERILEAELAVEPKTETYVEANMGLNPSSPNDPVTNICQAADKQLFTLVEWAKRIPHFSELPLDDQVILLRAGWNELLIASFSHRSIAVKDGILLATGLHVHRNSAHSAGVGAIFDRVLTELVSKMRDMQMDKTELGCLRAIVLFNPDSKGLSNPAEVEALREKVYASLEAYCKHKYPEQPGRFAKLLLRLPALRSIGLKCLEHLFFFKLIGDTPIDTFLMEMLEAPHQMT
Peroxisome proliferator-activated receptor alpha (Homo sapiens), sequence (Q07869 whole entry, looked up): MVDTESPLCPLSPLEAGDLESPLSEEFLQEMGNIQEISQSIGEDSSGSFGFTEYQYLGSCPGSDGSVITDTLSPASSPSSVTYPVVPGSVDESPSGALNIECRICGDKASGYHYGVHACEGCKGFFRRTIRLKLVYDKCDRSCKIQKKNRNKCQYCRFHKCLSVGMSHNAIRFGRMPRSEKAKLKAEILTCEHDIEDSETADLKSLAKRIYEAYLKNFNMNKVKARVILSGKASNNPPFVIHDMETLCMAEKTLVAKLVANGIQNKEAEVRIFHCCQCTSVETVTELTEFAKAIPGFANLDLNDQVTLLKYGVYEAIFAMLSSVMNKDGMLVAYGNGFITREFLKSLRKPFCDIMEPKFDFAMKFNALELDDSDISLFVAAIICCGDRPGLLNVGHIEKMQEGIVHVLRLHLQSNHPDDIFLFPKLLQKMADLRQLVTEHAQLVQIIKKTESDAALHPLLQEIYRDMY
Peroxisome proliferator-activated receptor delta (Homo sapiens), sequence (Q03181 whole entry, looked up): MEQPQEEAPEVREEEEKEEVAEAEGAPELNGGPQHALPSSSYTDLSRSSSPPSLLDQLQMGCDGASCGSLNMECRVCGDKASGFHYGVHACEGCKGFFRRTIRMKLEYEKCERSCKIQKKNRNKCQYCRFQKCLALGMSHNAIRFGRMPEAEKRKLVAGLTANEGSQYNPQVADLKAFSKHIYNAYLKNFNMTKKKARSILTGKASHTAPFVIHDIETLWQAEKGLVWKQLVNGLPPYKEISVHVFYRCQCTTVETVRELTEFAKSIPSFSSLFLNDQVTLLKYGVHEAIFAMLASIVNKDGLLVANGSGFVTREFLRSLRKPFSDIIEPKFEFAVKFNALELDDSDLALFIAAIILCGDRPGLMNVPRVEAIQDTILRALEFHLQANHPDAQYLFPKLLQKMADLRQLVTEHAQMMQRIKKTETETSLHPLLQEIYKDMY
Bile acid receptor (Homo sapiens), sequence (Q96RI1 whole entry, looked up): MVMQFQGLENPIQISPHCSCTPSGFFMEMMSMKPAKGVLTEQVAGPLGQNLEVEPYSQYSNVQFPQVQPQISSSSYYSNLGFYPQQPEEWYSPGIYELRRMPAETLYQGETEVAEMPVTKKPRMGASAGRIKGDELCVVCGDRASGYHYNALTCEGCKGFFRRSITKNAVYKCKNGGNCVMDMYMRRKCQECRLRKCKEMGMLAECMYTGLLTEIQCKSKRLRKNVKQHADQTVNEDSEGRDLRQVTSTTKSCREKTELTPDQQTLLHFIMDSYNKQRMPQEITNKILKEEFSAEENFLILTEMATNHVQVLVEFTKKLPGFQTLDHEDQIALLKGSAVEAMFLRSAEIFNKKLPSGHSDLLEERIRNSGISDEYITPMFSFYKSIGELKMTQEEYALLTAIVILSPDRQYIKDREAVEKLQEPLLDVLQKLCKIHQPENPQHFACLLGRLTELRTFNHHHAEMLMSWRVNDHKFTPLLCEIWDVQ
Thyroid hormone receptor beta (Homo sapiens), sequence (P10828 whole entry, looked up): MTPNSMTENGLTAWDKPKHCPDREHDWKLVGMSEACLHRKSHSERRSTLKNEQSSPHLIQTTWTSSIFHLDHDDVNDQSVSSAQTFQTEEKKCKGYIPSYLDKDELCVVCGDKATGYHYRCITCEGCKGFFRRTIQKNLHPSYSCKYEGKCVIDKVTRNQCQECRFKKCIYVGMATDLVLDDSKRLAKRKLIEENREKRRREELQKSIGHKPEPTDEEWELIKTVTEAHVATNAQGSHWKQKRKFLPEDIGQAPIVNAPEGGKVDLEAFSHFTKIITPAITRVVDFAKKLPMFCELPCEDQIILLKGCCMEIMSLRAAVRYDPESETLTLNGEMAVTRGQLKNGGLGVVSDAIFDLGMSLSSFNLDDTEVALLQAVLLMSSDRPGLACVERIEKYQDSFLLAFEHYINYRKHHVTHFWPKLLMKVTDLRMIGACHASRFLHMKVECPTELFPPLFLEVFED
Glucocorticoid receptor (Homo sapiens), sequence (P04150 whole entry, looked up): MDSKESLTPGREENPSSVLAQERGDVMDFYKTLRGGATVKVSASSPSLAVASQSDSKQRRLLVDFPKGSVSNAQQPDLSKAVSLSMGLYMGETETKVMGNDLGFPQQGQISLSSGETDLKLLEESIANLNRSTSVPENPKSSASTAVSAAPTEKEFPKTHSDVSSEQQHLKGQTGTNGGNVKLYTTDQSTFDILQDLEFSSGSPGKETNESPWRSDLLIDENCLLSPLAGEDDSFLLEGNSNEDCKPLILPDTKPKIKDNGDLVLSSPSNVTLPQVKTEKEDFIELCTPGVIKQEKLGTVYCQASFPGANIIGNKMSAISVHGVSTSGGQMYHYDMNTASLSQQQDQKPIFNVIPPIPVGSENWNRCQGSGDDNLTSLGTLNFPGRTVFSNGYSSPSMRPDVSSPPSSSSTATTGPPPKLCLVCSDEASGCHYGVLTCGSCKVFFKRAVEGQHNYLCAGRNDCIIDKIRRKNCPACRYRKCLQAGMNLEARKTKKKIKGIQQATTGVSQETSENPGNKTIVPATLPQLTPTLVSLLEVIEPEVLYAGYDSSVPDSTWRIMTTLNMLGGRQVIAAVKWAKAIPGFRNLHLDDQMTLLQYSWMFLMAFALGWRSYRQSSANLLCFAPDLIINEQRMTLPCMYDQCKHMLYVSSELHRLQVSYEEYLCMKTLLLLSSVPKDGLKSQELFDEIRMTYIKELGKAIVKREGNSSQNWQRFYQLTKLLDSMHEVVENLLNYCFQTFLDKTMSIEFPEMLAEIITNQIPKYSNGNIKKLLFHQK
Vitamin D3 receptor (Homo sapiens), sequence (P11473 whole entry, looked up): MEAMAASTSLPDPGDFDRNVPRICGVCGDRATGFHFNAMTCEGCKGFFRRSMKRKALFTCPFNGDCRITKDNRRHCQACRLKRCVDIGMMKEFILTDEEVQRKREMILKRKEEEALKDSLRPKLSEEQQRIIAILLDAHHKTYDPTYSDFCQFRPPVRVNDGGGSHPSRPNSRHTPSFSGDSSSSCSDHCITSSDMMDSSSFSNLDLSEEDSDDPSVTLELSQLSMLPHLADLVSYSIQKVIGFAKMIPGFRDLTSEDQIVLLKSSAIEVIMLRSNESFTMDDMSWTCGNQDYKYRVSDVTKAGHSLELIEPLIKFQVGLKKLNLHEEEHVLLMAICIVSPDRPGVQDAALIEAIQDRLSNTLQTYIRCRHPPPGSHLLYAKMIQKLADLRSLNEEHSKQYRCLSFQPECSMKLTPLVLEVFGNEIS

Take `CCCCCCCCCCCC#N`: the Potency result in [1], in test [6], in test [8], in test [16] and in [18] was “inactive” in each case. Besides, the activation in [2] was -2.48% (inactive); in test [3], -5.17% (inactive); in [12] it was 0.106% (inactive); in test [13], -0.827% (inactive); in test [14], 1.84% (inactive). Further, the molecule was called inactive in test [4] and in [7]. Besides, the max response in test [5] is -15.4%; in test [9], -6.71%; in test [10], 4.86% (inactive); in test [15], -0.162% (inactive); in [17] it was -0.799% (inactive). Also, the activity change % (negative = inhibition) in [11] was 16.2% (inactive).

For `FC(F)C(F)(F)OCC(Cn1cncn1)c1ccc(Cl)cc1Cl` (centres undefined), the Potency result in test [1], in test [6], in test [8], in [19], in [16] and in [18] was “inactive” each time. The activation is 1.13% (inactive) in [2], 3.91% (inactive) in test [3], 0.478% (inactive) in test [12] and 0.464% (inactive) in [13]. Besides, the outcome in test [4] and in test [7] was inactive. Besides, the max response in [9] was -6.39%; in [10], 4.82% (inactive); in test [15], -0.725% (inactive); in test [17] it was 4.71% (inactive); in [20] it was -9.21% (inactive). The activity change % (negative = inhibition) in test [11] is -17.9% (inactive).

On to `Cc1nc(N(C)C)nc(OC(=O)N(C)C)c1C`, for which the Potency result in [1], in test [6], in test [8], in [19], in test [16] and in test [18] was “inactive” throughout. Besides, the values for the activation in [2], in test [3] and in test [14] were 2.16% (inactive), 1.95% (inactive) and -0.147% (inactive), respectively. In addition, in test [4], the molecule was classed as inactive. Also, the max response in test [5] is 13.1%; in test [9], -14.1%; in test [10], 5.66% (inactive); in test [15], -0.626% (inactive); in [17], -25.3% (inactive); in [20], -11.4% (inactive). In test [11], the activity change % (negative = inhibition) is -14.4% (inactive).

On to `c1ccc2c(c1)[nH]c1ccccc12`, for which the molecule was called inactive in test [4]. Moreover, the Potency result in [16] is “inactive”.

Regarding `COc1nn(C(=O)NS(=O)(=O)c2ccccc2OC(F)(F)F)c(=O)n1C`, the Potency entry in test [1], in test [6], in test [8] and in test [16] was “inactive” in each case. Further, the values for the activation in [2], in test [3] and in [13] were 1.22% (inactive), -3.65% (inactive) and -2.5% (inactive), respectively. For the same molecule, the molecule was called inactive in test [4] and in test [7]. Besides, the max response in test [9] is -2.65%; in [15] it was -1.08% (inactive); in test [17], 3.81% (inactive); in test [20] it was -3.61% (inactive). Besides, in test [11], the activity change % (negative = inhibition) was 8.96% (inactive).

`CCCCOC(=O)c1ccccc1C(=O)O`: the Potency entry in test [1], in test [8], in test [19] and in [16] was “inactive” in each case. Besides, the activation is -1.61% (inactive) in test [2], -2.82% (inactive) in test [12], 1.8% (inactive) in test [13] and -4.01% (inactive) in [14]. Besides, the outcome in test [4] was inactive. Besides, the max response in [5] was 23.7%; in [9] it was 2.69%; in [10], 13.7% (inactive); in test [15], 0.528% (inactive); in [17], 18.5% (inactive). In addition, the activity change % (negative = inhibition) in [11] is 6.47% (inactive).
